Screening results from PubChem BioAssay.
TEAD-YAP block: TEAD-YAP interaction inhibition; 640,000 compounds, 1.4% hits; inhibition, % at 9.12 µM; HEK-TIYL cells, TEAD-Gal4/YAP UAS-luciferase luminescence; AID 1259422; in the data active means inhibition above about 32%;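 further: 0% = median of test compound wells and 100% = reference inhibitor wells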
FBW7 activator: activators of human E3 ligase FBW7 | AID 1259310 | Q969H0 | AlphaScreen FBW7–phospho-cyclin E peptide binding, activator screen | normalized activity (activation), % at 26.1 µM | 650,000 compounds, 0.13% hits; in the data active means normalized activity above about 1.9%;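 further: purified mutant Fbw7 with reduced substrate affinity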
GPR151 ag: activators of human GPR151. PathHunter beta-arrestin GPR151 cells, luminescence. activation, % at 11.2 µM. 650,000 compounds, 1% hits; in the data active means activation above about 4.9%;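 further: 0% = median of compound wells and 100% = cells with positive control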
Target sequence (Q8TDV0 whole entry, looked up): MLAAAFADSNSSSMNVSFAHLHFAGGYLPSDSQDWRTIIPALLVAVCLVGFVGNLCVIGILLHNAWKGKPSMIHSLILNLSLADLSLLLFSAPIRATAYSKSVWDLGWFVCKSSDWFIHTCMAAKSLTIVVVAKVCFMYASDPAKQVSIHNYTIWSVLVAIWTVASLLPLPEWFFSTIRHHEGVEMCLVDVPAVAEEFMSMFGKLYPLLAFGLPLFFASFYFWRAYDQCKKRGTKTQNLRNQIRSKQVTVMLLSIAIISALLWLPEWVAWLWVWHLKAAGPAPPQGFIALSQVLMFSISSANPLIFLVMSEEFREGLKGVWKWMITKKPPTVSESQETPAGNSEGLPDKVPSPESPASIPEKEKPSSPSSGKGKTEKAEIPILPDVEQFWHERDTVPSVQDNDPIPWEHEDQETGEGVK
MITF primary: blocks human microphthalmia-associated transcription factor. AlphaScreen MITF homodimerization, bead proximity signal. O75030. 650,000 compounds, 0.91% hits. inhibition, % at 2.6 µM; in the data active means inhibition above about 50%;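 further: 0% = vehicle wells with protein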
Numbers without * were called inactive; . = no result shown; ! = not confirmed by another sample. Hits are enriched below; roughly 3.5% of the tested compounds scored in any of these assays.

SMILES	TEAD-YAP block	FBW7 activator	GPR151 ag	MITF primary
O=C(COc1ccccc1Cl)N/N=C/c1ccc(O)c(I)c1	-0.8	0.6	0.2	10.3
O=C(CCC(=O)Nc1ccc(Cl)cc1)Nc1ccc(Cl)cc1	1.1	-0.3	-0.7	-8.8
CCOc1ccc(-c2noc(CCC(=O)O)n2)cc1	50.1*	0.1	0.3	-18.3
O=C(NC(n1ccnn1)C(Cl)(Cl)Cl)c1ccccc1 (stereo unspecified)	-3.9	-0.2	-0.7	-8.6
c1cc(-n2cnc3c(NC4CC4)nc(N4CCN(Cc5ccc6c(c5)OCO6)CC4)nc32)cs1	36.7*	-0.1	-0.5	-2.1
O=C(O)c1ccc(N=Cc2sc3ccccc3c2O)cc1	52.2*	-0.2	-3.9	-2.9
c1ccc(-c2ncn(-c3ccc(Nc4nccc(-c5cncc(N6CCOCC6)c5)n4)cc3)n2)nc1	73.0*	-1.4	-0.1	3.2
CCOc1cc(/C=C2\SC(=Nc3ccc(C(=O)O)cc3)N(C)C2=O)ccc1O	46.3*	-0.1	1.5	3.5
COc1cc2c(cc1OC)C(COc1ccc([N+](=O)[O-])cc1)N(C(=O)Nc1cccc(Cl)c1)CC2 (stereo unspecified)	-1.7	0.0	2.6	10.2
CCOC(=O)c1c(C)c(C(=O)Nc2ccc(C(=O)OC)cc2)c(C)n1CC	-4.5	-0.2	0.8	3.3
CC(C)c1ccccc1C=NCC(=O)O	10.6	2.2*	-1.0	12.8
COc1ccc(O)c(/C=N\NC(=O)c2n[nH]c([N+](=O)[O-])n2)c1	4.2	-0.9	-1.4	52.6*
CCOc1ccc(NC(=O)c2c(NCc3ccc(OC)c(OC)c3OC)sc3c2CCCC3)cc1	9.0	0.1	1.1	17.6
CC(=O)Nc1sc2c(c1C#N)CCN(C(C)=O)C2	6.6	-0.1	1.3	-12.3
Cc1ccc(S(=O)(=O)N(CC(=O)NCC2CCCO2)c2ccccc2Cl)cc1 (stereo unspecified)	4.9	-0.1	1.4	-18.8
CCOC(=O)N1CCN(Cc2cccc(C)c2)CC1	4.7	0.3	-0.1	14.6
CCOC(=O)c1c(N)sc2c1CCC/C2=N\O	52.6*	-0.3	-0.6	6.0
Cc1ccc2nc(C)c(C(=O)NCC(F)(F)F)n2c1	0.4	1.9*	0.1	17.8
Cn1ccc(CC(=O)N2CCc3ccc(NC(=O)c4ccccc4Cl)cc3C2)c1	42.7*	0.1	0.4	0.8
CC(C(=O)Nc1ccc(Br)cc1F)N1Cc2ccccc2C1=O (stereo unspecified)	2.2	-0.1	0.6	0.4
COc1ccc(CC(=O)Nc2cccc(-c3ccc(N4CCOCC4)nn3)c2)cc1OC	33.8*	-0.4	-6.7	-4.3
Cc1onc(-c2c(Cl)cccc2Cl)c1C(=O)NC(=S)N1CCN(c2ccccn2)CC1	-0.3	-0.1	0.3	0.9
O=C(O)C(Cc1ccccc1)N1C(=O)C2CCCCC2C1=O (stereo unspecified)	6.2	2.6*	-0.2	-4.2
COc1cnc(-c2ccccn2)nc1-c1ccccc1	40.3*	-1.1	3.3	18.3
Cc1ccc2nc(CN(C)Cc3ccno3)nc(N3CCSCC3)c2c1	-8.3	-0.1	2.4	-4.9
SMILES	TEAD-YAP block	FBW7 activator	GPR151 ag	MITF primary
O=C1CCCN1CCn1cnc2c(NC3CC3)nc(Nc3nccc4ccccc34)nc21	-1.1	-0.2	-0.5	-2.2
CCOc1ccc2ccc(OCC)c(/C=C3/NC(=O)NC3=O)c2c1	-1.4	0.1	-0.5	4.2
COc1cc(CN2CCN(S(=O)(=O)c3ccccc3)CC2)ccc1OCc1ccccc1	6.0	-0.1	0.6	36.5
Nc1c(C(=O)NCCNC(=O)c2nnn(-c3cccc(C(F)(F)F)c3)c2N)nnn1-c1cccc(C(F)(F)F)c1	6.6	0.0	-0.5	-10.8
N/C(=N\OC(=O)c1ccccc1Br)c1ccc(Cl)cc1	-54.4	-0.1	-0.5	5.9
CCCc1ccc(Oc2cn[nH]c2-c2ccc(O)cc2O)cc1	65.3*	-0.2	0.3	2.7
O=C(NCc1cccc(C(F)(F)F)c1)C1CCN(c2ccc(Nc3ccc(-n4ccnc4)cc3)nn2)CC1	34.7*	0.2	-3.2	10.9
COc1ccc(C2=Nc3ccccc3N=C(c3cc(OC)ccc3O)C2)cc1	-27.0	0.0	-1.3	17.4
CCN(CC)CCn1c2ccccc2c2nc3ccccc3nc21	76.0*	0.4	-1.0	1.8
CCOC(=O)c1ccc(N2C(=O)C(O)=C(C(C)=O)C2c2ccc(O)c(OCC)c2)cc1 (stereo unspecified)	-2.8	-0.4	-0.8	-8.9
O=c1c(O)cc2c(-c3ccccc3)c3cc(O)c(O)c(Br)c3oc-2c1Br	-5.3	-0.6	-0.2	96.0*
O=C(CSc1nc2c(c(=O)n1Cc1ccccc1)SCC2)NCc1ccco1	3.5	-0.3	0.7	8.4
CN(C)CCN(C(=O)c1c(F)cccc1F)c1nc2ccccc2s1	-13.2	-0.1	-0.9	5.8
Oc1c(C(Nc2ccccn2)c2ccc(C(F)(F)F)cc2)ccc2cccnc12 (stereo unspecified)	45.6*	-1.6	-1.7	2.7
O=[N+]([O-])c1cc(S(=O)(=O)N2CCCCC2)ccc1N1CCN(Cc2ccccc2)CC1	15.9	-0.2	2.3	30.2
COc1cccc(Nc2nc(N3CC(C)CC(C)C3)nc3c2cnn3C)c1 (stereo unspecified)	-12.4	0.4	-0.1	-13.1
CCOc1ccc(NC(=O)CSc2nc3n[nH]c(C)c3c(=N)n2-c2cccc(OC)c2)cc1	33.0*	0.2	0.6	-0.6
Nc1ccc2sc3ccccc3c(=O)c2c1	-53.6	2.1*	-2.1	-5.6
COc1cc(Br)cc(CNc2ccc3c(c2)OCCO3)c1O	-18.0	-0.2	-0.6	4.6
COC(=O)C1=C(CN2CCCCC2)NC(=O)NC1c1ccc(C)cc1C (stereo unspecified)	1.8	-0.1	-0.2	-2.1
Cc1ccsc1C(=O)NNC(=O)c1cc(C)n(-c2ccc(F)cc2)c1C	64.7*	-0.1	-2.5	-14.2
COc1cc2ncnc(NC3CCN(Cc4ccccc4)CC3)c2cc1OC	.	.	-3.6	.
Cn1cc(-c2ccc3cnc(Nc4ccc(-n5cnc(N6CCCC(O)C6)n5)cc4)nc3c2)cn1 (stereo unspecified)	89.8*	-0.3	-2.7	1.6
O=C(Nc1ccc2oc(-c3ccccc3Br)nc2c1)c1ccc(Cl)c(Cl)c1	6.3	-0.2	1.8	1.9
CC(C)CCN1CCNC(=O)C1CC(=O)NCCc1ccc(F)cc1 (stereo unspecified)	10.3	0.0	0.5	-4.0
SMILES	TEAD-YAP block	FBW7 activator	GPR151 ag	MITF primary
Oc1ccc(C2=Nn3c(nnc3-c3ccccc3O)SC2)cc1O	40.9*	0.1	3.1	22.4
COc1cc(/C=N/NC(=O)CCN2CCN(C)CC2)ccc1O	-4.4	0.3	0.0	22.8
Nn1cnnc1N/N=C/c1ccc(O)c(O)c1	-4.5	-0.7	-1.1	87.6*
CC(=O)Nc1ccc(Oc2nnc(C)c3ccccc23)cc1	65.3*	-0.1	-1.0	-20.6
CC1CC(C)CN(c2nc3c(c(=O)n(C)c(=O)n3C)n2Cc2ccc(Cl)cc2Cl)C1 (stereo unspecified)	1.3	0.2	0.5	-4.8
Cc1ccc2c(C)nc(N3CCCC(NCc4ccsc4)CC3)nc2c1 (stereo unspecified)	1.8	0.2	-0.6	1.3
CCN(CC)c1ccc2c(c1)OC(N)=C(C#N)C2c1cccnc1 (stereo unspecified)	53.6*	-0.1	0.1	-5.1
